This note sets out measurements from PubChem BioAssay (Tox21).

The nature of assay [1]: Nuclear factor erythroid 2-related factor 2/antioxidant responsive element (Nrf2/ARE) small molecule agonists: qHTS cell viability counter screen in human keratinocytes (AID 1919968; active means well fitted curve in the direction sought with a large enough effect in the repeat runs; an effect the other way counts as inactive or inconclusive; further: nearly all actives have a fitted effect of over 55% in size; further: potency means the concentration at half of the fitted maximal effect). A digest of the protocol: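 CellTiter-Fluor fluorescence, read 1 h after reagent, gave viability in the same wells as the ARE-luciferase assay. KeratinoSens cells (1,500/well) had 23 h compound exposure at 37 C/5% CO2 following 5 h plating.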

The nature of assay [2]: Nuclear factor erythroid 2-related factor 2/antioxidant responsive element (Nrf2/ARE) small molecule agonists: luciferase reporter gene qHTS assay in human keratinocytes (AID 1919969). Further: nearly all actives have a fitted effect of over 35% in size. Further: potency means the concentration at half of the fitted maximal effect. In general terms: In a reporter assay the amount or activity of a reporter protein is the signal.
The target in assay [3] is KiSS-1 receptor (Homo sapiens) (UniProt Q969F8). Put plainly: Human kisspeptin (KISS1R) small molecule agonists, calcium flux assay in KISS1R-HEK293 cells (AID 1920064; active means well fitted curve in the direction sought with a large enough effect in the repeat runs; an effect the other way counts as inactive or inconclusive). A digest of the protocol: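 Agonist mode: intracellular calcium rise tracked at 1 s intervals over 3 min (480/540 nm) immediately after compound addition to dye-loaded KISS1R-HEK293 stable cells. Each compound tested at 15 concentrations in triplicate.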
Background: A change in cytosolic calcium serves as a functional read-out for many receptors and channels.

The nature of assay [4]: G protein-coupled receptor (GPCR) small molecule agonists, calcium flux assay: HEK293 wild type cell line counter screen (AID 1920065). The procedure, abridged: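 Calcium flux counter screen: compound added in agonist mode at 15 concentrations in triplicate to dye-loaded parental HEK293 cells. Fluorescence (480/540) read kinetically for 3 min; ATP served as positive control.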

Assay [5] in a line: p53 small molecule agonists, cell-based qHTS assay with human liver microsomes: qHTS cell viability counter screen (AID 1963579). Further: nearly all actives have a fitted effect of over 45% in size. A digest of the protocol:
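Metabolically activated exposure: compounds, human liver microsomes and NADPH (0.5 mg/mL final apiece) were added to p53RE-bla cells seeded 5 h earlier, left 16 h at 37 C, and then assessed for viability by CellTiter-Glo luminescence.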
(In qHTS, concentration-response curves come from the screen itself.)

Assay [6] in a line: p53 small molecule agonists, cell-based qHTS assay with rat liver microsomes: qHTS cell viability counter screen (AID 1963580). Further: nearly all actives have a fitted effect of over 45% in size. Further: potency means the concentration at half of the fitted maximal effect. A digest of the protocol:
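Cytotoxicity counter screen: intracellular ATP measured by CellTiter-Glo luminescence in the same wells as the beta-lactamase reporter read, on HCT-116 p53RE-bla cells exposed 16 h at 37 C to compounds with rat liver microsomes and NADPH, each 0.5 mg/mL final.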

Assay [7] in a line: p53 small molecule agonists, cell-based qHTS assay: qHTS cell viability counter screen (AID 1963581). Further: nearly all actives have a fitted effect of over 45% in size. A digest of the protocol: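 Counter screen read by CellTiter-Glo luminescence (ATP content, 30 min at room temperature), run in the same wells as the beta-lactamase reporter read. HCT-116 p53RE-bla cells saw compounds for 16 h at 37 C.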
For assay [8], the target named is 5-hydroxytryptamine receptor 2A (Homo sapiens) (UniProt P28223). Kind of assay: 5-hydroxytryptamine receptor 2A (HTR2A) small molecule antagonists, cell-based qHTS assay (AID 1963586). Further: nearly all actives have a fitted effect of over 45% in size. Further: potency means the concentration at half of the fitted maximal effect. The procedure, abridged:
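CHO cells stably expressing human HTR2A were plated for 18 h at 37 C, then loaded with calcium dye for 1 h. Compounds were preincubated 5 min at room temperature before DOI (4 nM solution) was added. Kinetic fluorescence was read for 3 min.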

The target is the same in assay [9]. Put plainly: 5-hydroxytryptamine receptor 2A (HTR2A) small molecule agonists, cell-based qHTS assay (AID 1963587). Further: nearly all actives have a fitted effect of over 30% in size. Further: potency means the concentration at half of the fitted maximal effect. The procedure, abridged:
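CHO cells stably expressing human HTR2A, plated 18 h, loaded with calcium dye 1 h at 37 C. Agonist mode: compounds added and intracellular calcium fluorescence recorded kinetically for 2 min at 1 sec intervals.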

Assay [10] concerns the target Muscarinic acetylcholine receptor M1 (Homo sapiens) (UniProt P11229). Kind of assay: Cholinergic receptor muscarinic 1 (CHRM1) small molecule antagonists, cell-based qHTS assay (AID 1963588). Further: nearly all actives have a fitted effect of over 40% in size. A digest of the protocol: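 Compounds were tested at 15 concentrations in three independent runs. Dye-loaded CHRM1-CHO cells were exposed 5 min at room temperature before stimulation by acetylcholine added at 50nM. Intracellular calcium was read kinetically on FDSS for 3 min.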

Assay [11] can be described thus: cAMP Responsive Elements (CRE) small molecule agonists, cell-based qHTS assay (AID 1963590). A digest of the protocol:
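Agonist mode: compound added to CRE-bla HEK 293T cells (2,000/well, 18 h after plating) for 3 h at 37 C/5% CO2. Reporter activity detected via FRET beta-lactamase substrate, 2 h room-temperature loading.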

A short description of assay [12]: cAMP Responsive Elements (CRE) small molecule antagonists, cell-based qHTS assay (AID 1963591; active means well fitted inhibition curve with a large enough effect in the signal ratio in the repeat runs, not every such curve was filed as active; the % refers to the signal ratio). A digest of the protocol: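 Antagonist mode: compounds are added alongside the adenylyl cyclase activator NKH477 (0.25 uM final) to CRE-bla HEK293T cells for 3 h. LiveBLAzer FRET substrate, 2 h at room temperature, reports bla expression.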
Assay [13] deals with Beta-2 adrenergic receptor (Homo sapiens) (UniProt P07550). Kind of assay: Adrenergic beta2 receptor (ADRB2) small molecule antagonists, cell-based qHTS assay (AID 1963592). Further: series mostly up to about 92 µM; nearly all actives have a fitted effect of over 50% in size. A digest of the protocol: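 Assay format: CHO-ADRB2 cells, 18-20hr seeding at 37C/5% CO2, then compound plus 1nM isoproterenol agonist mix for 0.5hr RT. Homogeneous time-resolved fluorescence cAMP detection after 1hr, expressed as 665/615 nm ratio.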

Assay [14] has as its target D(2) dopamine receptor (Homo sapiens) (UniProt P14416). Put plainly: Dopamine D2 receptor (DRD2) small molecule agonists, cell-based qHTS assay (AID 1963594). Further: nearly all actives have a fitted effect of over 35% in size. Further: potency means the concentration at half of the fitted maximal effect. A digest of the protocol: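 HEK293 cells stably expressing human DRD2, pre-treated with PDE inhibitor Ro20-1724 (0.1 mM final) and compound 10 min at room temperature, then stimulated with NKH477 (200nM […]) for 30 min. cAMP read by HTRF (665/620 nm).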

Assay [15] has the same target. Kind of assay: Dopamine D2 receptor (DRD2) small molecule antagonists, cell-based qHTS assay (AID 1963595; active means well fitted inhibition curve with a large enough effect in the signal ratio in the repeat runs, with a control signal flat; the % refers to the signal ratio). A digest of the protocol:
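Readout: HTRF cAMP, cAMP-d2 competing with cellular cAMP for anti-cAMP cryptate, read after 1 h. Cells: DRD2-HEK293. Conditions: 0.1 mM Ro20-1724, 12 nM quinpirole, 200 nM NKH477, 30 min RT.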

Assay [16] has as its target Muscarinic acetylcholine receptor M1 (Homo sapiens) (UniProt P11229). Put plainly: Cholinergic receptor muscarinic 1 (CHRM1) small molecule agonists, cell-based qHTS assay (AID 1963589). Further: nearly all actives have a fitted effect of over 35% in size. The procedure, abridged:
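Agonist-mode calcium-flux screen: compounds at 15 concentrations, three independent runs, were pin-transferred onto dye-loaded human CHRM1-CHO cells. Fluorescence was then recorded kinetically every second over minutes.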

Assay [17] in a line: p53 small molecule agonists, cell-based qHTS assay with rat liver microsomes (AID 1963578). A digest of the protocol: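 Agonist mode in p53RE-bla reporter cells, with compounds co-incubated 16 h at 37 C alongside 0.5 mg/mL rat liver microsomes and 0.5 mg/mL NADPH (final), followed by a 2 h LiveBLAzer detection step.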
A short description of assay [18]: p53 small molecule agonists, cell-based qHTS assay (AID 1963582; active means well fitted activation curve with a large enough effect in the signal ratio in the repeat runs, not every such curve was filed as active; the % refers to the signal ratio). The procedure, abridged:
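Read-out is beta-lactamase FRET fluorescence after 2 h at room temperature with LiveBLAzer B/G substrate. p53 response element-bla cells were treated 16 h at 37 C with compounds in DMSO, added 5 h after seeding.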

Assay [19] is described as follows: p53 small molecule agonists, cell-based qHTS assay with human liver microsomes (AID 1963577).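 Further: p53 response element beta-lactamase reporter cells with liver microsomes plus NADPH.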 A digest of the protocol:
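In this qHTS, p53 response-element beta-lactamase cells receive test compound together with a microsome/NADPH activating system (0.5 mg/mL final each) and are incubated 16 h at 37 C before LiveBLAzer fluorescence detection.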

Unmarked numbers belong to inactive results. Inconclusive results are not listed. The source made the active and inactive calls. Unless noted, the call rests on the fitted dose curve.

D(2) dopamine receptor (Homo sapiens), sequence (P14416 whole entry, looked up): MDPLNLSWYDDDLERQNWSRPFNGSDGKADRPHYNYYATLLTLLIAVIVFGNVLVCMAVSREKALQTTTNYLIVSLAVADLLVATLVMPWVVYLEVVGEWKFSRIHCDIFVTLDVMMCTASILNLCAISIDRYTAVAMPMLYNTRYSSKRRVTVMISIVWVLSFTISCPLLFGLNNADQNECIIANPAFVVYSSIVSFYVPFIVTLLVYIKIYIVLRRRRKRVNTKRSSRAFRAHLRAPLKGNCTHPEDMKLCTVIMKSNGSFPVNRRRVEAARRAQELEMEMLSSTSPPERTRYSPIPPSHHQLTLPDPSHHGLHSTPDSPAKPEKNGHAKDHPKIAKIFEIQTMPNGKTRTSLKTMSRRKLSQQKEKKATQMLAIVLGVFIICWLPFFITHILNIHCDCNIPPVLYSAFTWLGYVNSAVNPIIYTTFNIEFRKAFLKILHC
Beta-2 adrenergic receptor (Homo sapiens), sequence (P07550 whole entry, looked up): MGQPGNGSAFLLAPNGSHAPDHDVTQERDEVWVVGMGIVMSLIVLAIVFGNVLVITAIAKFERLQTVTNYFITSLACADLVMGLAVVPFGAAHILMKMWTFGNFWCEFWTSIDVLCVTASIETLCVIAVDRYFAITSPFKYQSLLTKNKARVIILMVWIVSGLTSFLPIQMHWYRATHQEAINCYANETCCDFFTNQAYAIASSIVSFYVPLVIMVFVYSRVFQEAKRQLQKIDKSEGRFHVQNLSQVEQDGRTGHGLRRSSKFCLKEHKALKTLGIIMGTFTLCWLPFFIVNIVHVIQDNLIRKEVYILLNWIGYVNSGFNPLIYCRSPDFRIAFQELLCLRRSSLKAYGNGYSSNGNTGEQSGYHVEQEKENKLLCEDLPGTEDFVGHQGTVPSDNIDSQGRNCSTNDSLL
5-hydroxytryptamine receptor 2A (Homo sapiens), sequence (P28223 whole entry, looked up): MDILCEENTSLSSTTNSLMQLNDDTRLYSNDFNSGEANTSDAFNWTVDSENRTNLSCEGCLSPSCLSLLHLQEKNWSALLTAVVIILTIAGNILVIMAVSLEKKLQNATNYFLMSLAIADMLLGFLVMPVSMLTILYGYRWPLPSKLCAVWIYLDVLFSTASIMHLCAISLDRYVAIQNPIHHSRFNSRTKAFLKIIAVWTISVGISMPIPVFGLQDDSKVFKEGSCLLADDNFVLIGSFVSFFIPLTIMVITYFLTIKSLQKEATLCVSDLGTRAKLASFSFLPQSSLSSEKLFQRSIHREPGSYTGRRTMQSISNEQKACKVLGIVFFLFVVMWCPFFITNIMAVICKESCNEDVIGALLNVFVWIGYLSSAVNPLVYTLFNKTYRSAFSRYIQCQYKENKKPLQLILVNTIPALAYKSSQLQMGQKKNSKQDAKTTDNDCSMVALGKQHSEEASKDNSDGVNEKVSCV
Muscarinic acetylcholine receptor M1 (Homo sapiens), sequence (P11229 whole entry, looked up): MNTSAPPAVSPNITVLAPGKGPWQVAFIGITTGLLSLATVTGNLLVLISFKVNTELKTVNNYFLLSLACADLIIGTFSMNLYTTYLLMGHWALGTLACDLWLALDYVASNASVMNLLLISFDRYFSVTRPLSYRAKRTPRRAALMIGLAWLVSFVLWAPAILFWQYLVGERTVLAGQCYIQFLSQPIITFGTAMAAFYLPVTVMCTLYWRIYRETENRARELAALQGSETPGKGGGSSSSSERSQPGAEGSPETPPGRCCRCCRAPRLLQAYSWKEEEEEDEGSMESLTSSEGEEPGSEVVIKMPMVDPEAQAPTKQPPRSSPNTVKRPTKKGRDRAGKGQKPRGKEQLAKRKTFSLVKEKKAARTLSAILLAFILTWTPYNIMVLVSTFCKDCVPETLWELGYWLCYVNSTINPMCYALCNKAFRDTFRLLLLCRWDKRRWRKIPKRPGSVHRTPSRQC
KiSS-1 receptor (Homo sapiens), sequence (Q969F8 whole entry, looked up): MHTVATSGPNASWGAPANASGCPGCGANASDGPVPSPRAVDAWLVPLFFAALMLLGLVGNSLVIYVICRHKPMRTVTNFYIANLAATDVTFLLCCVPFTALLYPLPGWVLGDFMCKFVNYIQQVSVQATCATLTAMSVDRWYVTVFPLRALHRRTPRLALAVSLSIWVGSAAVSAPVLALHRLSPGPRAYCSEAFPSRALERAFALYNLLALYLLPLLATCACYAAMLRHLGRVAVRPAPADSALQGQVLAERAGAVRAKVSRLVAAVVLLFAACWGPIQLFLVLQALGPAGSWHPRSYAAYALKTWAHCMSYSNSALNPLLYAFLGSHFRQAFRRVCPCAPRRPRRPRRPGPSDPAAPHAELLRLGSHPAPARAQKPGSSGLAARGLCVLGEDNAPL

`COc1c2c(cc3c1OCO3)CCN(C)C2`: the Potency result in assay [1], in assay [2], in [3], in assay [4], in [5] and in assay [6] was “inactive” throughout. The Potency entry in [7], in assay [10], in assay [11], in [12], in [13] and in assay [15] was “inactive” each time. Besides, the values for the Potency in [8], in assay [9] and in assay [14] were 16.3 µM (active), 1.2 µM (active) and 6.68 µM (active), respectively.

For `CCc1ccccc1N`, the Potency result in assay [1], in [2], in assay [3], in assay [4], in [5] and in assay [6] was “inactive” in each case. The Potency entry in assay [9], in assay [10], in [16], in assay [12], in [13] and in assay [14] was “inactive” throughout. The Potency result in [15] was “inactive”.

Consider `CC(=O)c1ccc(-c2ccccc2)cc1`, for which the Potency entry in assay [1], in assay [2], in assay [3], in [4], in assay [17] and in assay [5] was “inactive” each time. The Potency entry in assay [6], in [7], in assay [18], in assay [9], in assay [10] and in assay [16] was “inactive” each time. The Potency entry in assay [11], in assay [13], in [14] and in assay [15] was “inactive” throughout.

In the case of `O=C1C=CC(=O)c2ccccc21`, the Potency was 15.4 µM (active) in assay [1], 6.11 µM (active) in assay [2], 20.4 µM (active) in assay [6] and 21.9 µM (active) in [9]. The Potency entry in assay [3], in assay [4], in assay [19], in assay [17], in assay [7] and in assay [8] was “inactive” throughout. Besides, the Potency result in [10], in assay [16], in [13] and in [14] was “inactive” throughout.

For `COc1nn(C(=O)NS(=O)(=O)c2ccccc2OC(F)(F)F)c(=O)n1C`, the Potency result in assay [1], in [2], in [3], in assay [4], in [5] and in assay [6] was “inactive” in each case. The Potency entry in assay [7], in assay [8], in assay [11], in [12], in assay [13] and in assay [15] was “inactive” in each case.

As for `CON(C)C(=O)Nc1ccc(Br)cc1`, the Potency entry in assay [1], in assay [2], in assay [3], in [4], in assay [19] and in assay [17] was “inactive” each time. In addition, the Potency entry in assay [5], in assay [7], in assay [18], in assay [8], in assay [9] and in assay [10] was “inactive” throughout. Besides, the Potency result in assay [16], in assay [11], in assay [12], in assay [13], in assay [14] and in [15] was “inactive” each time.

Turning to `O=S(=O)(C(Cl)(Cl)Cl)C(Cl)(Cl)Cl`, the results for the Potency in assay [1], in assay [2] and in [9] were 24.3 µM (active), 8.63 µM (active) and 49 µM (active), respectively. Besides, the Potency result in assay [3], in assay [4], in assay [19], in assay [17], in assay [5] and in assay [7] was “inactive” each time. The Potency entry in assay [10], in assay [16], in [13] and in [15] was “inactive” each time.
